PubChem BioAssay (Tox21)
Inconclusive results are not listed. Activity calls are given as the source filed them. Unless noted, calls follow the shape of the dose curve; as a rule, active = well fitted curve in the direction sought with a large enough effect in the repeat runs; inconclusive = weak or mixed curves; inactive = no such curve, though single readings can be large; an effect the other way counts as inactive or inconclusive.

Key:
[1] = qHTS assay for small molecule agonists of the p53 signaling pathway (AID 651631; calls by dose curve; also: nearly all actives have a fitted effect of over 15% in size)
Procedure, shortened: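 Read-out is beta-lactamase FRET fluorescence measured 2 h after substrate addition at room temperature, in HCT-116 cells with a p53 response element-driven reporter exposed to compounds for 16 h at 37 °C.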

[2] = qHTS assay for small molecules that induce genotoxicity in human embryonic kidney cells expressing luciferase-tagged ATAD5 (AID 651632); also: nearly all actives have a fitted effect of over 15% in size
Procedure, shortened: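 Concentration-response screen for ATAD5 upregulation in HEK293T luciferase reporter cells; 16 hr treatment at 37C, then luminescence after 30 min with Amplite at room temperature.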

[3] = qHTS assay for small molecule agonists of the p53 signaling pathway - cell viability (AID 651633; calls by dose curve;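 also: p53RE-bla HCT reporter cells with a stable beta-lactamase p53 reporter; series mostly up to about 83 µM; nearly all actives have a fitted effect of over 30% in size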)
Procedure, shortened: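 p53RE-bla cells were treated with compound for 16 hours at 37 C. Cytotoxicity was then measured as CellTiter-Glo luminescence after 30 min at room temperature.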

[4] = qHTS assay for small molecules that induce genotoxicity in human embryonic kidney cells expressing luciferase-tagged ATAD5 - cell viability (AID 651634; calls by dose curve; also: nearly all actives have a fitted effect of over 25% in size)
Procedure, shortened: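 15.5 hr compound or vehicle exposure of HEK293T cells expressing luciferase-tagged ATAD5 at 37C; live-cell protease activity is read by fluorescence after 30 min of CellTiter-Fluor.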

[5] = qHTS assay for small molecule disruptors of the mitochondrial membrane potential - cell viability (AID 720634; calls by dose curve;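 also: human HepG2 liver cancer cells; series mostly up to about 83 µM; nearly all actives have a fitted effect of over 20% in size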)
Procedure, shortened: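 In this qHTS format, HepG2 cells plated overnight were pinned with compound, incubated 1 hr, and assayed for ATP luminescence with CellTiter-Glo after m-MPI dye addition.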

[6] = qHTS assay to test for compound auto fluorescence at 590 nm (red) in HepG2 cells (AID 720674)
Procedure, shortened: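 Seeding: 2,000 HepG2 cells/well, MEM/10% FBS, overnight 37 C. Dosing: compound vs DMSO. Incubation: 1 hr, 37 C, 5% CO2. Read: fluorescence 540 ex/590 em, Rose Bengal sodium as red reference.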

[7] = qHTS assay to test for compound auto fluorescence at 535 nm (green) in HepG2 cells (AID 720675)
[8] = qHTS assay to test for compound auto fluorescence at 460 nm (blue) in HEK293 cells (AID 720678)
Procedure, shortened: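 After cell attachment (4-5 hr, 37C), compounds were pinned onto HEK293 monolayers in 10% dialyzed FBS medium. The blue channel (405/460 nm) was read following overnight culture. Equivalency was calculated against triamterene.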

[9] = qHTS assay to test for compound auto fluorescence at 590 nm (red) in HEK293 cells (AID 720679)
Procedure, shortened: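 Plates of HEK293 cells (10% dialyzed FBS) are treated with 23 nL compound or DMSO vehicle after a 4-5 hr attachment period, incubated overnight at 37C, and read for red fluorescence at 540/590nm.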

[10] = qHTS assay for small molecule disruptors of the mitochondrial membrane potential (AID 720635)
Procedure, shortened: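 HepG2 cells exposed to compound 1 hr at 37C, then Mito-MPS dye 30 min. Ratio read of aggregate (540/590 nm) versus monomer (490/535 nm) fluorescence.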

Measured: Potency

CN1c2c(nc(N)[nH]c2=O)NCC1CNc1ccc(C(=O)NC(CCC(=O)O)C(=O)O)cc1 (stereo unspecified)
inactive: [1] | [2] | [3] | [4] | [5] | [6] | [7] | [8] | [9]

COc1cc(C[C@@H]2NCCc3cc(O)c(O)cc32)cc(OC)c1OC
inactive: [1] | [2] | [3] | [4] | [5] | [6] | [7] | [8] | [9]

O=C(NNCS(=O)(=O)O)c1ccncc1
inactive: [1] | [2] | [3] | [4] | [5] | [6] | [7] | [8] | [9]

CC(C)(C)C(=O)OCOC(=O)[C@@H]1N2C(=O)[C@@H](N=CN3CCCCCC3)[C@H]2SC1(C)C
inactive: [1] | [2] | [3] | [4] | [5] | [6] | [7] | [8] | [9]

O=C(CO)[C@@H](O)[C@H](O)[C@@H](O)C(=O)O
inactive: [1] | [2] | [3] | [4] | [5] | [6] | [7] | [8] | [9]

O=C(O)c1cc(O)c2c(c1)[O][Bi][O]2
inactive: [1] | [2] | [3] | [4] | [5] | [6] | [7] | [8] | [9]

Cc1cccc(C)c1NC(=O)NC1=CCCN1C
inactive: [1] | [2] | [3] | [4] | [5] | [6] | [7] | [8] | [9]

CC(C)(C)CC(C)(C)c1cc(Cc2cc(C(C)(C)CC(C)(C)C)cc(-n3nc4ccccc4n3)c2O)c(O)c(-n2nc3ccccc3n2)c1
inactive: [1] | [2] | [3] | [4] | [5] | [6] | [7] | [8] | [9]

O=C(O)c1cccc(/C=C2/C[C@@H]3[C@@H](/C=C/[C@@H](O)C4CCCCC4)[C@H](O)C[C@@H]3O2)c1
inactive: [1] | [2] | [3] | [4] | [5] | [6] | [7] | [8] | [9]

NCCCNCCCCNC(=O)C(O)NC(=O)CCCCCCN=C(N)N (stereo unspecified)
inactive: [1] | [2] | [3] | [4] | [5] | [6] | [7] | [8] | [9]

C[C@]12CC[C@@H]3c4ccc(OS(=O)(=O)O)cc4CC[C@H]3[C@@H]1CCC2=O
inactive: [1] | [2] | [3] | [4] | [5] | [6] | [7] | [8] | [9]

Cc1nnc(C(C)C)n1C1C[C@H]2CC[C@@H](C1)N2CC[C@H](NC(=O)C1CCC(F)(F)CC1)c1ccccc1 (stereo partly specified)
inactive: [1] | [2] | [3] | [4] | [5] | [6] | [7] | [8] | [9]

CCOC(=O)Nc1ccc2c(c1)N(C(=O)CN(C)C)c1ccccc1CC2
inactive: [1] | [2] | [3] | [4] | [5] | [6] | [7] | [8] | [9]

CC(C)Cc1ccc([C@@H](C)C(=O)NS(C)(=O)=O)cc1
inactive: [1] | [2] | [3] | [4] | [5] | [6] | [7] | [8] | [9]

C=C1c2c(Cl)ccc(O)c2C(O)=C2C(=O)[C@]3(O)C(O)=C(C(N)=O)C(=O)[C@@H](N(C)C)[C@@H]3[C@@H](O)[C@H]12
inactive: [1] | [2] | [3] | [4] | [5] | [6] | [7] | [8] | [9]

CC(C)(CO)[C@@H](O)C(=O)NCCC(=O)NCCSSCCNC(=O)CCNC(=O)[C@H](O)C(C)(C)CO
inactive: [1] | [2] | [3] | [4] | [5] | [10] | [6] | [8] | [9]

CCc1ccc(S(=O)(=O)O)cc1
inactive: [1] | [2] | [3] | [4] | [5] | [6] | [7] | [8] | [9]

CC(C)[C@@H]1CC[C@@H](C)C[C@H]1OC(=O)c1ccccc1O
inactive: [1] | [2] | [3] | [4] | [5] | [6] | [7] | [8] | [9]

CO/N=C(\C(=O)N[C@@H]1C(=O)N2C(C(=O)O)=C(CSC(=O)c3ccco3)CS[C@H]12)c1csc(N)n1
inactive: [1] | [2] | [3] | [4] | [5] | [6] | [7] | [8] | [9]

CC(=O)N(CC(C)C(=O)O)c1c(I)cc(I)c(N)c1I (stereo unspecified)
inactive: [1] | [2] | [3] | [4] | [5] | [6] | [7] | [8] | [9]

CS(=O)(=O)c1ccc(C2=C(c3ccccc3)C(=O)OC2)cc1
inactive: [1] | [2] | [3] | [4] | [5] | [6] | [7] | [8] | [9]

COc1cc2c(cc1OC)CC(=O)N(CCCN(C)C[C@H]1Cc3cc(OC)c(OC)cc31)CC2
inactive: [1] | [2] | [3] | [4] | [5] | [6] | [7] | [8] | [9]

CC1(C)C2CC[C@]3(C)[C@H](C(=O)C=C4[C@@H]5C[C@@](C)(C(=O)O)CC[C@]5(C)CC[C@]43C)[C@@]2(C)CC[C@@H]1O[C@H]1O[C@H](C(=O)O)[C@@H](O)[C@H](O)[C@H]1O[C@@H]1O[C@H](C(=O)O)[C@@H](O)[C@H](O)[C@H]1O (stereo partly specified)
inactive: [1] | [2] | [3] | [4] | [5] | [6] | [7] | [8] | [9]

CC1(C)[C@@H]2CC[C@@]1(C)[C@H](OC(=O)CSC#N)C2
inactive: [1] | [2] | [3] | [4] | [5] | [6] | [7] | [8] | [9]
